Measured values as given in PubChem BioAssay (Tox21).
Inconclusive results are not listed. Entries that show only a call come without a potency. Calls of active or inactive are those of the source. The call rests on the fitted dose curve; in most records, active means well fitted activation curve with a large enough effect in the repeat runs; inconclusive means weak or mixed curves; inactive means flat fitted curve, though single readings scatter.

Assay: A CellTox Green Cytotoxicity Assay to monitor cytotoxicity in HepG2 cells - 32 hour (AID 1224883); further: nearly all actives have a fitted effect of over 50% in size
Conditions: CellTox Green fluorescence; series mostly up to 76.8 µM
Description: National Center for Advancing Translational Sciences [NCATS]
NIH Chemical Genomics Center [NCGC]
U.S. Environmental Protection Agency [EPA]
National Institutes of Environmental Health Sciences [NIEHS]
National Toxicology Program [NTP]
Cell-based models are critical for drug discovery. Determining the natural cytotoxic effects resulting from test compounds is an essential research activity. A CellTox Green Cytotoxicity Assay to monitor cytotoxicity in real time of continues cell culture during 40 hours of the compound treatment was used to screen Tox21 10K library compounds in HepG2 cells. CellTox Green Cytotoxicity Assay is a nonlytic, homogeneous, biofluorescent method to measure cytotoxicity in cell culture after experimental manipulation. The assay system uses a proprietary asymmetric cyanine dye that is excluded from viable cells but preferentially stains the dead cell's DNA. […] Viable cells produce no appreciable increases in fluorescence. Therefore, the fluorescence signal produced by the binding interaction with dead cell DNA is proportional to cytotoxicity.
The mixture of HepG2 cell suspension and reagents were dispensed at 600cells/6 ul/well in 1536-well tissue culture treated black solid bottom plates using a Multidrop dispenser. After the assay plates were incubated at a 37 C/5% CO2 incubator for 5 hours, 23 nL of compounds dissolved in DMSO, positive and negative controls was transferred to the assay plate by a pintool work station. The plates were incubated at 37 C for 40 hours. The fluorescence intensity were measured at 0h, 8h, 16h, 24h, 32h and 40h time points using ViewLux plate reader during compound treatment.

| Structure (SMILES) | Potency |
| --- | --- |
| CCNc1nc(Cl)nc(NC(C)C)n1 | inactive |
| FC(F)(F)c1ccc(Cl)cc1 | inactive |
| Nc1nc(N)nc(NC2CC2)n1 | inactive |
| ClCCOCCCl | inactive |
| OCc1ccco1 | inactive |
| C=C(C)C(=O)OCC(CC)CCCC (stereo not given) | inactive |
| CNC(=O)O/N=C(\SC)C(=O)N(C)C | inactive |
| CC(C)CCCCCCOC(=O)c1ccccc1C(=O)OCCCCCCC(C)C | inactive |
| CN(C)NC(=O)CCC(=O)O | inactive |
| COc1cc(-c2ccc(N)c(OC)c2)ccc1N | inactive |
| CC12CC1(C)C(=O)N(c1cc(Cl)cc(Cl)c1)C2=O (stereo not given) | inactive |
| Oc1c(Br)cc(Br)cc1Br | inactive |
| CN(C)C(=O)Nc1cccc(C(F)(F)F)c1 | inactive |
| O=C(O)CCCc1ccc(N(CCCl)CCCl)cc1 | inactive |
| OC[C@@H](O)[C@H]1O[C@@H]2O[C@H](C(Cl)(Cl)Cl)O[C@@H]2[C@H]1O | inactive |
| CCCOC(=O)c1ccccc1C(=O)OCCC | inactive |
| CNC(=O)O/N=C/C(C)(C)S(C)=O (stereo not given) | inactive |
| OCCCCO | inactive |
| c1ccc2c(c1)CCCC2 | inactive |
| CCOC(=O)CC(SP(=O)(OC)OC)C(=O)OCC (stereo not given) | inactive |

| Structure (SMILES) | Potency |
| --- | --- |
| Cc1ccc(O)c(C)c1 | inactive |
| CNC(=O)Oc1cccc2ccccc12 | inactive |
| Cc1cccc(N)c1 | inactive |
| Oc1ccc(Cl)cc1 | inactive |
| Cc1cccc(C)c1N | inactive |
| CSc1nnc(C(C)(C)C)c(=O)n1N | inactive |
| CNc1cnn(-c2cccc(C(F)(F)F)c2)c(=O)c1Cl | inactive |
| C=CC(=O)OCCCCCC(C)C | inactive |
| O=C(O)Cc1ccccc1 | inactive |
| Nc1cccc(Cl)c1 | inactive |
| COc1nc(NC(C)C)nc(NC(C)C)n1 | inactive |
| CCOP(=S)(OCC)Oc1cc(C)nc(C(C)C)n1 | inactive |
| O=C/C=C/c1ccccc1 | inactive |
| Cc1cccc(N)c1C | inactive |
| O=C(O)C(Br)Br | inactive |
| Nc1cc(Cl)cc(Cl)c1 | inactive |
| COP(=S)(OC)SCN1C(=O)c2ccccc2C1=O | inactive |
| N#Cc1ccccn1 | inactive |
| N#CN=C(N)N | inactive |
| NNc1ccccc1 | inactive |
